The whole screen tested about 220,000 compounds, of which about 3,300 (1.5%) were called active.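 The calls were made as follows: active = compounds that cut the protein-peptide binding signal by more than 50% relative to plate controls in a single-dose test; inactive = the rest.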 This excerpt belongs to a sample that is enriched for actives.
Target: Induced myeloid leukemia cell differentiation protein Mcl-1 (Homo sapiens) (UniProt Q07820)
Test: Mcl-1/Noxa binding inhibitors, primary screen, biochemical, TR-FRET, 1536-well (AID 1022);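 also: His-tagged Mcl-1 with rhodamine Noxa BH3 peptide and terbium anti-His antibody; 0% = Mcl-1 plus Noxa peptide wells and 100% = peptide-only wells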
Settings: TR-FRET Mcl-1/Noxa peptide binding, 2 h; at 21.7 µM; hits give high values

Induced myeloid leukemia cell differentiation protein Mcl-1 (Homo sapiens), sequence (Q07820 whole entry, looked up): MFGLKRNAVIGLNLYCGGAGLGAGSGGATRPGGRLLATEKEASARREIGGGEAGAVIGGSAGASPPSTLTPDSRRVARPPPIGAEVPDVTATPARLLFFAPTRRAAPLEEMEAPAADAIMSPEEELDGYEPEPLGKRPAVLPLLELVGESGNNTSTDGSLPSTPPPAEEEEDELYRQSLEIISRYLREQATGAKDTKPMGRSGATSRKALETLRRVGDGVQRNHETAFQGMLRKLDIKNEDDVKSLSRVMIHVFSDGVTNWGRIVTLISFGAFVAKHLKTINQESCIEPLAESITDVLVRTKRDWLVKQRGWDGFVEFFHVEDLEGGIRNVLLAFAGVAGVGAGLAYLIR

inhibition, active:
c1ccc(CSc2nnc(-c3ccco3)c(-c3ccco3)n2)cc1 108%
O=C(NCCCN1CCN(c2ccc(F)cc2)CC1)Nc1ccc([N+](=O)[O-])cc1 52%
COc1ccc2nc(Nc3nc4ccc(NC(C)=O)cc4s3)sc2c1 70.9%
O=C(COc1ccc([N+](=O)[O-])cc1)Nc1ccc(N2CCCC2)cc1 52.2%

inhibition, inactive:
CC(C)NC(=O)NNc1c(Cl)cncc1Cl 3.37%
O=C(NCc1ccc(F)cc1)C1CCC(CNc2c(N3CCOCC3)c(=O)c2=O)CC1 (configuration not stated) -8.83%
COc1ccc(NC(=O)COc2ccc(C(=O)OCC(=O)N(C)C3CCS(=O)(=O)C3)cc2OC)cc1 (configuration not stated) -10.9%
O=C(CSc1ncn[nH]1)Nc1nc(-c2cccc([N+](=O)[O-])c2)cs1 0.73%
O=[N+]([O-])c1cccc(-c2nnc3c4ccccc4c4ccccc4n23)c1 20.8%
COc1ccc(Cl)cc1C(=O)Nc1ccc(N(C)C(C)=O)cc1 15.3%
COc1cc(OC)cc(C(=O)OCC(=O)Nc2ccc(F)cc2F)c1 2.79%
Cc1ccc(-c2cc(C(=O)NN)n[nH]2)o1 11.3%
NC(=O)N/N=C\c1cccs1 -22.2%
C=CCn1c2ccccc2c2nnc(SC(CC)C(=O)Nc3nc(C)c(C(=O)OCC)s3)nc21 (configuration not stated) 11.2%
Clc1ccc2nc(-c3ccccc3)nc(C(Cl)Cl)c2c1 -22.1%
Nc1c(N(CCO)C(=O)C2CCCCC2)c(=O)[nH]c(=O)n1Cc1ccccc1 24.7%
O=C(NC(=O)N1CCSCC1)c1c(Cl)cccc1Cl 2.15%
Cc1ccc(C(=O)N/C(=C\c2ccco2)C(=O)NC2CCS(=O)(=O)C2)cc1 (configuration not stated) 2.28%
O=C(Cn1cnc2c(cnn2-c2ccccc2)c1=O)NCc1ccccc1 6.36%
O=c1c(/C=N/O)coc2ccc(Cl)cc12 4.15%
N#C/C(=C/c1ccc(-c2ccccc2[N+](=O)[O-])o1)C(=O)NCCN1CCCCC1 26.3%
CCO[C@@H]1OC(C(=O)NC2CC2)=C[C@H](C)[C@H]1CCCO -4.75%
CCNC(=S)N1CCN(CCN=CC2=C(O)CC(C)(C)CC2=O)CC1 7.49%
O=C(Nc1ccc(-c2csc(Nc3cccc(C(F)(F)F)c3)n2)cc1)c1cccc(C(F)(F)F)c1 16.6%
O=C(CCc1ccccc1)Nc1cccc(-c2nnc(-c3ccco3)o2)c1 14.2%
Cc1ccccc1Cn1c2ccccc2c2cnn(CC(=O)NCc3ccco3)c(=O)c21 6.08%
COc1cc(OC)c(-n2c(C)cc(C=O)c2C)cc1Cl 13.7%

From PubChem BioAssay AID1022 (Emory University Molecular Libraries Screening Center, 2008)
